Sampled rows, rich in hits. Any-hit rate of the full collection: about 12%.
Sfp PPTase inh: blocks B. subtilis Sfp PPTase activity | Q9F4F7 | Potency, µM, usual class: inhibitors | Biochemical Sfp PPTase activity, qHTS | actives 3.5% (n = 310,000);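 note: the enzyme is Sfp with the accession as filed and its product quenches rhodamine fluorescence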
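Buffer: 50 mM Hepes-Na pH 7.6, 10 mM MgCl2, 0.01% Nonidet P-40, 0.01% BSA. Enzyme 15 nM, pre-exposed to compound 15 min; substrates then added and fluorescence change tracked over 30 min.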
RORg inh: ROR gamma (mouse) transcription inhibition | P51450 | Drosophila S2 Gal4-RORgamma UAS-luciferase reporter, 20 h | Potency, µM (highest dose often 53.6 µM), usual class: inhibitors | actives 5.4% (n = 310,000); note: nearly all actives have a fitted effect of over 60% in size
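Stably transfected Drosophila Schneider cells are the test system, with ROR gamma fused to Gal4 and luciferase under UAS control; luminescence is read after 20 hr of 700 uM copper sulfate induction at ambient temperature.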
PLK1 PBD block: blocks phosphopeptide binding to human PLK1 polo-box domain. P53350. Plk1 PBD binding of FITC phosphopeptide, fluorescence polarization. Potency, µM, hits mostly inhibitors. actives 2.8% (n = 360,000). AID 720504; note: series mostly up to about 57 µM; nearly all actives have a fitted effect of over 65% in size
ALDH1A1 block: inhibitors of human aldehyde dehydrogenase 1A1 | AID 1030 | Potency, µM (top dose mostly 75.3 µM), most hits filed as inhibitors | actives 7.3% (n = 220,000) | Purified ALDH1A1, NADH fluorescence, propionaldehyde substrate; active = well fitted inhibition curve with a large enough effect, not every such curve was filed as active; inconclusive = small, poorly fitted or top-dose-only effect, or another doubt; inactive = no such curve, though single readings can be large or run the other way
Target sequence (P00352 whole entry, looked up): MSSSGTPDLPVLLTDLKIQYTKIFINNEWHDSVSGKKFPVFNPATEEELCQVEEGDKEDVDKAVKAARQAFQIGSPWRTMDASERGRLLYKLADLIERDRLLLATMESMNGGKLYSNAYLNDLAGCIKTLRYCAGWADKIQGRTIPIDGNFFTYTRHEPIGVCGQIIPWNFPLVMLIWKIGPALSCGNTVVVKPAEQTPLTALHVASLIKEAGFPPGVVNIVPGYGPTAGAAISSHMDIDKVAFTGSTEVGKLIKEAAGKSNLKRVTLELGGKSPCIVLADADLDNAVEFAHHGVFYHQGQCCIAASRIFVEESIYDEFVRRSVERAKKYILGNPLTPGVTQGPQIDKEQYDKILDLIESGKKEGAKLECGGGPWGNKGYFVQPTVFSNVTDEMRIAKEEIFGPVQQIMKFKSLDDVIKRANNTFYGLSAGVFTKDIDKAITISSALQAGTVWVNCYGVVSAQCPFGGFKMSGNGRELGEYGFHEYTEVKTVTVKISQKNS
Gal4-VP16 FLuc: inhibits Gal4-VP16 luciferase reporter, ROR gamma counter-screen; Drosophila S2 Gal4-VP16 UAS-luciferase, luminescence, 20 h; Potency, µM (highest dose often 53.6 µM), actives largely listed as inhibitors; actives 3.5% (n = 310,000);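 note: Gal4-VP16 expression switched on by copper sulfate through the metallothionein promoter; nearly all actives have a fitted effect of over 50% in size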
A number is an active result; i = inactive; ? = inconclusive; nt = not tested or not shown; [ ] = remark or other dose. Unless noted, calls come from the whole dose curve; as a rule, active = well fitted curve in the direction sought with a large enough effect; inconclusive = small, poorly fitted or top-dose-only effect, or another doubt; inactive = no such curve, though single readings can be large; an effect the other way counts as inactive or inconclusive.

SMILES	Sfp PPTase inh	RORg inh	PLK1 PBD block	ALDH1A1 block	Gal4-VP16 FLuc
CCN1CCc2c(sc(NC(=O)c3cc4ccccc4cc3OC)c2C(N)=O)C1	?	4.5µM	i	nt	5.6µM
COC(=O)c1ccccc1NC(=S)N1CCN(c2ccccn2)CC1	i	i	i	i	i
COC1[C@@H](OC)C[C@H](C)[C@@H](OC)C2=CC(=O)C=C(NC(=O)/C(C)=C/C=C\[C@H](OC)[C@@H](OC(N)=O)/C(C)=C/[C@@H]1C)C2=O (stereo not given in full)	i	i	nt	nt	i
CCCCC[C@H](O)C/C=C1/C(=O)C=C[C@@H]1C/C=C\CCCC(=O)O	i	i	nt	i	i
O=C(Nc1ccccc1)C12CC1/C(=N\O)c1ccccc1O2 (stereo not given)	i	nt	nt	?	nt
O=C(O)c1cc(NCc2ccc3c(c2)OCO3)ccc1N1CCOCC1	i	i	i	?	i
N#Cc1c(NC(=O)c2cccnc2)sc2c1CCC2	i	i	i	i	i
Cc1nnc(N(C(=O)c2cnccn2)c2ccccc2)s1	i	i	10.6µM	i	i
CC(Sc1nnc(Nc2ccccc2)s1)C(=O)Nc1nc(-c2ccccc2)cs1 (stereo not given)	i	i	i	i	i
COc1ccccc1Nc1nc(N)nc(CN2CCC(Cc3ccccc3)CC2)n1	?	8.9µM	i	13µM	?
C=CCSc1cc(C)nc2c(-c3ccccc3)cnn12	i	10µM	i	nt	?
NC1=N[C@H](c2ccc(Cl)cc2)N(c2ccc(S(=O)(=O)Nc3ncccn3)cc2)C(N)=N1	nt	nt	nt	i[13.5 µM]	nt
CCCCCCCC1=Cc2ccccc2C(C(C(C)=O)C(=O)OC)N1C(=O)OC (stereo not given)	i	nt	nt	i[13.5 µM]	nt
Nn1c(SCc2cn3ccccc3n2)nnc1-c1ccncc1	i	i	i	i	i
CCN(CC)S(=O)(=O)c1ccc(N2CCN(c3ccccc3OC)CC2)c(N)c1	i	?	i	nt	22µM
C[C@H]1CN([C@@H](C)CO)C(=O)CCCn2cc(nn2)CO[C@@H]1CN(C)S(=O)(=O)c1ccc(Oc2ccccc2)cc1	nt	nt	i	nt	nt
CCC(C(=O)Nc1c(C)cccc1C)n1c(-c2cnc(C)cn2)nc2ccccc21 (stereo not given)	nt	nt	i	nt	nt
C=CCOC(=O)C(C(C)=O)C(NC(=O)OC)c1ccco1 (stereo not given)	i	i[10 µM]	nt	i[13.5 µM]	i[10 µM]
COc1ccc(/C=C/N(CCc2ccc(OC)c(OC)c2)C(C)=O)cc1	i	i[10 µM]	nt	?	i[10 µM]
N[C@@H](Cc1cccc([N+](=O)[O-])c1)C(=O)O	nt	nt	nt	i[13.5 µM]	nt
O=C(NC1CCC1)C1CCC(=O)N(Cc2ccc(Cl)cc2)C1 (stereo not given)	nt	nt	i	nt	nt
COc1cc2c(cc1OC)CN(CC(=O)NC(=O)NCc1ccccc1)CC2	i	i	i	28.2µM	i
CN(Cc1ccco1)C(=O)[C@H](Cc1ccccc1)NC(=O)CC[C@H]1O[C@@H](n2ccc(=O)[nH]c2=O)[C@H](O)[C@@H]1O	nt	nt	i	nt	nt
COc1ccc(C(=O)NC(=S)N2CCOCC2)cc1[N+](=O)[O-]	i	2.2µM	i	nt	2.8µM
Cc1cc(C)nc(SCC(=O)Nc2ncccn2)n1	i	i	nt	i	i
SMILES	Sfp PPTase inh	RORg inh	PLK1 PBD block	ALDH1A1 block	Gal4-VP16 FLuc
NC(=O)C1CCN(C(=O)CC(c2ccccc2)c2ccccc2)CC1	i	i	i	nt	i
OCCNc1nc(N2CCCC2)nc(N2CCCC2)n1	i	?	i	i	i
CCOc1ccc(NC(=S)Nc2ccc(OC)cc2)cc1	i	7.9µM	i	i	?
Cc1cccc(/C(N)=N/OC(=O)c2cccnc2)c1	i	8.9µM	i	i	?
CC(NC(=O)c1cc(COc2ccc(-n3cncn3)cc2)on1)c1ccc(F)cc1 (stereo not given)	nt	nt	i	nt	nt
CC(=O)Nc1ccc(S(=O)(=O)NNC(=O)COc2ccc(C(C)(C)C)cc2)cc1	i	?	27µM	i	i
O=C(OCc1cn([C@@H]2CN(Cc3cccs3)[C@@H](c3ccc(Cl)cc3)C[C@H]2O)nn1)c1ccccc1	nt	nt	i	nt	nt
Cc1cc(C)c2nc(-c3ccccn3)cc(C(=O)NCc3ccco3)c2c1	56µM	i	i	?	i
COc1ccc(/C=C/c2nc3cc(-c4ccccc4)ccc3o2)cc1O	i	31.6µM	i	?	?
S=c1[nH]nc(-c2cccnc2)n1C1CCCCC1	i	?	i	i	?
CCN(CC)S(=O)(=O)c1ccc(NC(=O)COC(=O)CNC(=O)C2CCCCC2)cc1	nt	nt	i	nt	nt
CCOC1=C2[C@H](c3ccc(CC)cc3)N(S(=O)(=O)c3ccc(C)cc3)C[C@H]2C(C#N)(C#N)C(C#N)(C#N)C1	nt	nt	16.8µM	nt	nt
CC(C)C(NS(=O)(=O)c1cccc2nsnc12)C(=O)Nc1nc2ccc(Cl)cc2s1 (stereo not given)	i	22.4µM	i	i	?
O=S(=O)(N/N=C1/CCCc2ccccc21)c1ccc(Br)cc1	i	?	i	14µM	i

High-throughput results deposited in PubChem by National Center for Advancing Translational Sciences (NCATS).
